# Data as given in PubChem BioAssay (NCI).
# “And” between values parts separate entries of the source, which are not always exact repeats. Equal values may be shown once. About 83,000 compounds went through this panel and 20% of them were active in at least one assay; those are over-represented in the sample as a whole.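 Step 1: grow cells in 96-well plates. Step 2: add test compound at a single concentration. Step 3: incubate 48 h. Step 4: record percent growth.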 The source made the active and inactive calls. The calls were made as follows: active = growth percent below 10; inactive = the rest.
# Key:
# Experiment in all cases: NCI-60 one-dose screen, 48 h (100 = growth as untreated, 0 = no growth, -100 = all killed)
# NCI-H23 lung = test system: NCI-H23 lung
# NCI-H226 lung = test system: NCI-H226 lung
# NCI-H322M lung = test system: NCI-H322M lung
# HOP-62 NSCLC = test system: HOP-62 NSCLC
# NCI-H460 lung = test system: NCI-H460 lung
# HOP-92 NSCLC = test system: HOP-92 NSCLC
# NCI-H522 lung = test system: NCI-H522 lung
# A549/ATCC NSCLC = test system: A549/ATCC NSCLC
# 786-0 renal = test system: 786-0 renal
# COLO 205 colon = test system: COLO 205 colon
smiles,measurement,setting,value
CN(C)CCNc1ncc(F)c(-c2cnc3cc(-c4cnn(C)c4)ccn23)n1,growth,NCI-H23 lung; 0.005 µM,101% (inactive)
same,growth,NCI-H23 lung; 30 µM,56.9% (inactive)
same,growth,NCI-H226 lung; 10 µM unless noted,76.5% [30 µM] (inactive)
same,growth,NCI-H322M lung; 0.005 µM,95.6% (inactive)
same,growth,NCI-H322M lung; 30 µM,44.7% (inactive)
same,growth,HOP-62 NSCLC; 0.005 µM,103% (inactive)
same,growth,HOP-62 NSCLC; 30 µM,60.2% (inactive)
same,growth,NCI-H460 lung; 0.005 µM,101% (inactive)
same,growth,NCI-H460 lung; 30 µM,15.7% (inactive)
same,growth,HOP-92 NSCLC; 0.005 µM,105% (inactive)
same,growth,HOP-92 NSCLC; 30 µM,61.4% (inactive)
same,growth,NCI-H522 lung; 0.005 µM,92.4% (inactive)
same,growth,NCI-H522 lung; 30 µM,51.9% (inactive)
same,growth,A549/ATCC NSCLC; 0.005 µM,101% (inactive)
same,growth,A549/ATCC NSCLC; 30 µM,34.3% (inactive)
same,growth,786-0 renal; 0.005 µM,102% (inactive)
same,growth,786-0 renal; 30 µM,44.2% (inactive)
same,growth,COLO 205 colon; 10 µM unless noted,25.8% [30 µM] (inactive)
CCN(Cc1ccccc1)c1ccc(/C=C2\COc3ccccc3C2=O)cc1,growth,NCI-H23 lung; 10 µM,97.2% (inactive)
same,growth,NCI-H23 lung; 100 µM,37.1% (inactive)
same,growth,NCI-H226 lung; 10 µM,95.4% (inactive)
same,growth,NCI-H226 lung; 100 µM,50.9% (inactive)
same,growth,NCI-H322M lung; 10 µM unless noted,75.9% [100 µM] (inactive)
same,growth,HOP-62 NSCLC; 10 µM,89.6% (inactive)
same,growth,HOP-62 NSCLC; 100 µM,56.8% (inactive)
same,growth,NCI-H460 lung; 10 µM,100% (inactive)
same,growth,NCI-H460 lung; 100 µM,45.8% (inactive)
same,growth,HOP-92 NSCLC; 10 µM,85.9% (inactive)
same,growth,HOP-92 NSCLC; 100 µM,23% (inactive)
same,growth,NCI-H522 lung; 10 µM,88.5% (inactive)
same,growth,NCI-H522 lung; 100 µM,2.07% (active)
same,growth,A549/ATCC NSCLC; 10 µM,99.4% (inactive)
same,growth,A549/ATCC NSCLC; 100 µM,47% (inactive)
same,growth,786-0 renal; 10 µM,86.9% (inactive)
same,growth,786-0 renal; 100 µM,54.5% (inactive)
same,growth,COLO 205 colon; 10 µM,106% (inactive)
same,growth,COLO 205 colon; 100 µM,38.9% (inactive)
Cc1c(C(=O)OCCCCOC(=O)c2c(C)n(C)c3scc[n+]23)[n+]2ccsc2n1C,growth,NCI-H23 lung; 10 µM unless noted,101% (inactive)
same,growth,NCI-H226 lung; 10 µM unless noted,91.1% (inactive)
same,growth,NCI-H322M lung; 10 µM unless noted,112% (inactive)
same,growth,HOP-62 NSCLC; 10 µM unless noted,109% (inactive)
same,growth,NCI-H460 lung; 10 µM unless noted,108% (inactive)
same,growth,HOP-92 NSCLC; 10 µM unless noted,88.9% (inactive)
same,growth,NCI-H522 lung; 10 µM unless noted,99.6% (inactive)
same,growth,A549/ATCC NSCLC; 10 µM unless noted,90.2% (inactive)
same,growth,786-0 renal; 10 µM unless noted,112% (inactive)
same,growth,COLO 205 colon; 10 µM unless noted,119% (inactive)
O=C(/C=C/c1cccs1)Nc1ncc(Cc2ccc(Cl)c(Cl)c2)s1,growth,NCI-H23 lung; 10 µM unless noted,91.4% (inactive)
same,growth,NCI-H226 lung; 10 µM unless noted,86% (inactive)
same,growth,NCI-H322M lung; 10 µM unless noted,76.5% (inactive)
same,growth,HOP-62 NSCLC; 10 µM unless noted,61.5% (inactive)
same,growth,NCI-H460 lung; 10 µM unless noted,48% (inactive)
same,growth,HOP-92 NSCLC; 10 µM unless noted,78.1% (inactive)
same,growth,NCI-H522 lung; 10 µM unless noted,38.9% (inactive)
same,growth,A549/ATCC NSCLC; 10 µM unless noted,59.4% (inactive)
same,growth,786-0 renal; 10 µM unless noted,75.2% (inactive)
same,growth,COLO 205 colon; 10 µM unless noted,51.4% (inactive)
COc1ccc(-c2cc(-c3cc(OC)c(OC)c(OC)c3)c(C#N)c(=O)n2CCCCC(=O)O)cc1,growth,NCI-H23 lung; 10 µM unless noted,96.7% (inactive)
same,growth,NCI-H226 lung; 10 µM unless noted,104% (inactive)
same,growth,NCI-H322M lung; 10 µM unless noted,98.4% (inactive)
same,growth,HOP-62 NSCLC; 10 µM unless noted,96.8% (inactive)
same,growth,NCI-H460 lung; 10 µM unless noted,96% (inactive)
same,growth,HOP-92 NSCLC; 10 µM unless noted,93.6% (inactive)
same,growth,NCI-H522 lung; 10 µM unless noted,87.3% (inactive)
same,growth,A549/ATCC NSCLC; 10 µM unless noted,93.9% (inactive)
same,growth,786-0 renal; 10 µM unless noted,97.5% (inactive)
same,growth,COLO 205 colon; 10 µM unless noted,115% (inactive)
CC(=O)N1N=C(c2ccc(Nc3nc(Nc4ccc(F)cc4)nc(Nc4ccc(Cl)cc4)n3)cc2)CC1c1ccc(N(C)C)cc1 (configuration not stated),growth,NCI-H23 lung; 10 µM unless noted,52.2% (inactive)
same,growth,NCI-H226 lung; 10 µM unless noted,42.3% (inactive)
same,growth,NCI-H322M lung; 10 µM unless noted,79.6% (inactive)
same,growth,HOP-62 NSCLC; 10 µM unless noted,109% (inactive) and 58.6% (inactive)
same,growth,NCI-H460 lung; 10 µM unless noted,44.9% (inactive)
same,growth,HOP-92 NSCLC; 10 µM unless noted,22.5% (inactive)
same,growth,NCI-H522 lung; 10 µM unless noted,47.8% (inactive)
same,growth,A549/ATCC NSCLC; 10 µM unless noted,30.3% (inactive)
same,growth,786-0 renal; 10 µM unless noted,113% (inactive) and 44.1% (inactive)
same,growth,COLO 205 colon; 10 µM unless noted,51.2% (inactive)
O=c1cc(N/N=C/c2ccc(F)cc2)c2cc(Cl)ccc2[nH]1,growth,NCI-H23 lung; 10 µM unless noted,85.3% (inactive)
same,growth,NCI-H226 lung; 10 µM unless noted,76.1% (inactive)
same,growth,NCI-H322M lung; 10 µM unless noted,95.2% (inactive)
same,growth,HOP-62 NSCLC; 10 µM unless noted,95% (inactive)
same,growth,NCI-H460 lung; 10 µM unless noted,102% (inactive)
same,growth,HOP-92 NSCLC; 10 µM unless noted,-48.3% (active)
same,growth,NCI-H522 lung; 10 µM unless noted,72.8% (inactive)
same,growth,A549/ATCC NSCLC; 10 µM unless noted,89.3% (inactive)
same,growth,786-0 renal; 10 µM unless noted,89.5% (inactive)
same,growth,COLO 205 colon; 10 µM unless noted,96.2% (inactive)
C/C=C(\C)C(=O)N[C@H]1CC[C@]2(C)C3CC[C@@]4(C)C(CC[C@@H]4C(C)N(C)C)C3CCC2[C@H]1OC(C)=O (some centres not stated),growth,NCI-H23 lung; 10 µM unless noted,-8.02% (active)
same,growth,NCI-H226 lung; 10 µM unless noted,-2.69% (active)
same,growth,NCI-H322M lung; 10 µM unless noted,-48.5% (active)
same,growth,HOP-62 NSCLC; 10 µM unless noted,-60% (active)
same,growth,NCI-H460 lung; 10 µM unless noted,-86.4% (active)
same,growth,HOP-92 NSCLC; 10 µM unless noted,-49.4% (active)
same,growth,NCI-H522 lung; 10 µM unless noted,6.83% (active)
same,growth,A549/ATCC NSCLC; 10 µM unless noted,-17.8% (active)
same,growth,786-0 renal; 10 µM unless noted,-88.8% (active)
same,growth,COLO 205 colon; 10 µM unless noted,-90.7% (active)
CCOC(=O)c1ccc(Nc2ncnc3c2cnn3-c2cccc(F)c2)cc1,growth,NCI-H23 lung; 10 µM unless noted,110% (inactive)
same,growth,NCI-H226 lung; 10 µM unless noted,94.6% (inactive)
same,growth,NCI-H322M lung; 10 µM unless noted,102% (inactive)
same,growth,HOP-62 NSCLC; 10 µM unless noted,93.7% (inactive)
same,growth,NCI-H460 lung; 10 µM unless noted,102% (inactive)
same,growth,HOP-92 NSCLC; 10 µM unless noted,90.6% (inactive)
same,growth,NCI-H522 lung; 10 µM unless noted,91.9% (inactive)
same,growth,A549/ATCC NSCLC; 10 µM unless noted,102% (inactive)
same,growth,786-0 renal; 10 µM unless noted,104% (inactive)
same,growth,COLO 205 colon; 10 µM unless noted,113% (inactive)
Cn1cc(-c2nc3c(F)cc4[nH]ncc4c3c3c2CCCC3)c(C(F)F)n1,growth,NCI-H23 lung; 10 µM unless noted,66.9% (inactive)
same,growth,NCI-H226 lung; 10 µM unless noted,62.2% (inactive)
same,growth,NCI-H322M lung; 10 µM unless noted,66.2% (inactive)
same,growth,HOP-62 NSCLC; 10 µM unless noted,57.3% (inactive)
same,growth,NCI-H460 lung; 10 µM unless noted,62.3% (inactive)
same,growth,HOP-92 NSCLC; 10 µM unless noted,8.14% (active)
same,growth,NCI-H522 lung; 10 µM unless noted,26.9% (inactive)
same,growth,A549/ATCC NSCLC; 10 µM unless noted,58.1% (inactive)
same,growth,786-0 renal; 10 µM unless noted,63.9% (inactive)
same,growth,COLO 205 colon; 10 µM unless noted,89.4% (inactive)
O=C(NNc1ccccc1)c1ncc[nH]1,growth,NCI-H23 lung; 10 µM unless noted,96.2% (inactive)
same,growth,NCI-H226 lung; 10 µM unless noted,62.6% (inactive)
same,growth,NCI-H322M lung; 10 µM unless noted,82.8% (inactive)
same,growth,HOP-62 NSCLC; 10 µM unless noted,73% (inactive)
same,growth,NCI-H460 lung; 10 µM unless noted,100% (inactive)
same,growth,HOP-92 NSCLC; 10 µM unless noted,95.1% (inactive)
same,growth,NCI-H522 lung; 10 µM unless noted,50.8% (inactive)
same,growth,A549/ATCC NSCLC; 10 µM unless noted,64.4% (inactive)
same,growth,786-0 renal; 10 µM unless noted,75.2% (inactive)
same,growth,COLO 205 colon; 10 µM unless noted,79.7% (inactive)
NS(=O)(=O)OCC1OC(n2cnc3cncnc32)C(O)C1O (configuration not stated),growth,NCI-H23 lung; 10 µM unless noted,6.16% [0.1 µM] (active) and 3.98% [0.1 µM] (active)
same,growth,NCI-H226 lung; 10 µM unless noted,16.8% [0.1 µM] (inactive)
same,growth,NCI-H322M lung; 10 µM unless noted,-26.7% [0.1 µM] (active) and 12.1% [0.1 µM] (inactive)
same,growth,HOP-62 NSCLC; 10 µM unless noted,-21.5% [0.1 µM] (active) and -12.7% [0.1 µM] (active)
same,growth,NCI-H460 lung; 10 µM unless noted,2.5% [0.1 µM] (active) and 0.409% [0.1 µM] (active)
same,growth,HOP-92 NSCLC; 10 µM unless noted,10.2% [0.1 µM] (inactive) and 3.58% [0.1 µM] (active)
same,growth,NCI-H522 lung; 10 µM unless noted,2.73% [0.1 µM] (active) and -11.8% [0.1 µM] (active)
same,growth,A549/ATCC NSCLC; 10 µM unless noted,11.1% [0.1 µM] (inactive) and 13.4% [0.1 µM] (inactive)
same,growth,786-0 renal; 10 µM unless noted,8.57% [0.1 µM] (active) and 11.9% [0.1 µM] (inactive)
same,growth,COLO 205 colon; 10 µM unless noted,32.2% [0.1 µM] (inactive) and 27.1% [0.1 µM] (inactive)
